# Assay results published in PubChem BioAssay (NCI).
# This is part of a sample that, as a whole, favours compounds with a hit. Of some 79,000 tested, about 15% had one in any assay. A number with no mark means an inactive call. Activity calls are given as the source filed them. Cut-off read from the data, not from the text of the source: active = growth inhibition above about 70%; inactive = the rest.
# Assays:
# [1] = NCI Yeast Anticancer Drug Screen. Data for the rad50 strain (AID 155);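 note: 0% = growth of vehicle-only cultures of the same strain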; settings: S. cerevisiae rad50 strain growth inhibition; at 50.0 µM; active compounds read high
# Procedure, shortened: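 Inhibition values express reduced yeast growth in compound-treated cultures relative to vehicle-treated controls.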
# [2] = NCI Yeast Anticancer Drug Screen. Data for the mec2-1 strain (AID 157); settings: S. cerevisiae mec2-1 strain, at 50.0 µM, active compounds read high
# Procedure, shortened: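 Readout is yeast growth inhibition, normalised to vehicle-treated controls, in the mec2-1 strain exposed to compound.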
# [3] = NCI Yeast Anticancer Drug Screen. Data for the sgs1 mgt1 strain (AID 161);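 note: 0% = growth of cultures given vehicle only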; settings: S. cerevisiae sgs1 mgt1 strain, at 50.0 µM, active compounds read high
# Procedure, shortened: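 Compounds are added to genetically altered yeast, and growth is compared with cultures given vehicle alone to give percent inhibition.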
# [4] = NCI Yeast Anticancer Drug Screen. Data for the cln2 rad14 strain (AID 165);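 note: 0% = growth equal to vehicle treated cultures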; settings: S. cerevisiae cln2 rad14 strain, at 50.0 µM, active compounds read high
# Procedure, shortened: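 Relative to vehicle controls, growth inhibition of compound-treated cln2 rad14 yeast was recorded.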
# [5] = NCI Yeast Anticancer Drug Screen. Data for the bub3 strain (AID 167); settings: S. cerevisiae bub3 mutant strain, at 50.0 µM, active compounds read high
# Procedure, shortened: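 Steps: expose the mutant yeast strain to compound; grow alongside vehicle-treated cultures; measure growth; express inhibition against the vehicle cultures.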
# [6] = NCI Yeast Anticancer Drug Screen. Data for the mlh1 rad18 strain (AID 175); settings: S. cerevisiae mlh1 rad18 strain growth inhibition; at 50.0 µM; active compounds read high
# Procedure, shortened: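 Test agents were incubated with a yeast strain of defined genotype (DNA damage repair defect). Inhibition of growth was derived by comparison with vehicle-exposed cultures.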
SMILES,growth inhibition [1],growth inhibition [2],growth inhibition [3],growth inhibition [4],growth inhibition [5],growth inhibition [6]
OCc1ccc(-c2ccc(-c3ccc(CO)s3)o2)s1,31.1%,3.55%,39.9%,31.9%,25.3%,90.7% (active)
O=C(O)CCCC(=O)O,-36.5%,-0.7%,-22.6%,-21.4%,-51.6%,4.5%
Oc1ccc(N=Nc2ccc(Br)cc2)c(O)c1,4.15%,31.3%,30.2%,-20.1%,33.6%,22.8%
CC(C)CCCC(=O)O,-9.7%,-7.5%,-1.25%,27.8%,,-13.8%
CC(=O)OC1CC2C(C)(C)OC3CC(=O)OCC32C2CCC3(C)C(=CCC3c3ccoc3)C12C (stereo not drawn),6.45%,-5.7%,-26.6%,17.8%,-10.3%,1.1%
O=C(NCc1ccco1)Nc1c(Cl)cc(Cl)cc1Cl,-3.1%,-26.1%,-2.85%,2.65%,-13.4%,-3.6%
CCC(C)(C)C1CCC(O)CC1 (stereo not drawn),10.2%,6.6%,12.7%,-53.5%,-5.15%,1.5%
COc1cc(C(N)=O)cc(OC)c1OC,2.9%,-9.5%,-0.35%,4.9%,4.95%,-2.65%
CC(=O)c1c[nH]c2ccccc12,-6.8%,-9.85%,-19.6%,-53.2%,,9.15%
c1cc2cccc3c4cccc5cccc(c(c1)c23)c54,-18.9%,-22.6%,-17.9%,10.8%,-4.15%,-15.4%
CC(C)OC(=O)c1cc(NC(=S)OC(C)C)ccc1Cl,3.95%,10.2%,22.9%,15.3%,,85.1% (active)
